Our source for the composite z-score and z-score values is PubChem BioAssay.

The structures appear in SMILES notation. The source made the active and inactive calls. Unless noted, how the calls were made is not given here.

Assay [1] can be described thus: compounds binding Alexa647 anti-His antibody – biochemical, small-molecule microarray, 635 nm fluorescence, artefact control for SMM control protein annotation, primary screen (AID 1128).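 Further: score merges feature fluorescence with signal-to-noise for each printed compound spot.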 The note with it: higher = more signal.
The subject of assay [2] is Human papillomavirus type 1a E7 protein (residues 1-88). Kind of assay: HPV1a E7 small-molecule binders, primary screen, biochemical, small-molecule microarray, residues 1-88, 635 nm (AID 1129). The note with it: small-molecule microarray binding, fluorescence 635 nm; higher = more signal.
The target of assay [3] is Focal adhesion kinase 1 (Homo sapiens) (UniProt Q05397). Description: PTK2 protein binding on printed compound slides – biochemical, small-molecule microarray, 635/667 nm fluorescence, BSA, DTT, primary screen (AID 1130).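 Further: composite of spot emission at 667 nm and signal to noise over triplicate slides.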 The note with it: 635 nm fluorescence, higher = more signal.
Focal adhesion kinase 1 (Homo sapiens), sequence (Q05397 whole entry, looked up): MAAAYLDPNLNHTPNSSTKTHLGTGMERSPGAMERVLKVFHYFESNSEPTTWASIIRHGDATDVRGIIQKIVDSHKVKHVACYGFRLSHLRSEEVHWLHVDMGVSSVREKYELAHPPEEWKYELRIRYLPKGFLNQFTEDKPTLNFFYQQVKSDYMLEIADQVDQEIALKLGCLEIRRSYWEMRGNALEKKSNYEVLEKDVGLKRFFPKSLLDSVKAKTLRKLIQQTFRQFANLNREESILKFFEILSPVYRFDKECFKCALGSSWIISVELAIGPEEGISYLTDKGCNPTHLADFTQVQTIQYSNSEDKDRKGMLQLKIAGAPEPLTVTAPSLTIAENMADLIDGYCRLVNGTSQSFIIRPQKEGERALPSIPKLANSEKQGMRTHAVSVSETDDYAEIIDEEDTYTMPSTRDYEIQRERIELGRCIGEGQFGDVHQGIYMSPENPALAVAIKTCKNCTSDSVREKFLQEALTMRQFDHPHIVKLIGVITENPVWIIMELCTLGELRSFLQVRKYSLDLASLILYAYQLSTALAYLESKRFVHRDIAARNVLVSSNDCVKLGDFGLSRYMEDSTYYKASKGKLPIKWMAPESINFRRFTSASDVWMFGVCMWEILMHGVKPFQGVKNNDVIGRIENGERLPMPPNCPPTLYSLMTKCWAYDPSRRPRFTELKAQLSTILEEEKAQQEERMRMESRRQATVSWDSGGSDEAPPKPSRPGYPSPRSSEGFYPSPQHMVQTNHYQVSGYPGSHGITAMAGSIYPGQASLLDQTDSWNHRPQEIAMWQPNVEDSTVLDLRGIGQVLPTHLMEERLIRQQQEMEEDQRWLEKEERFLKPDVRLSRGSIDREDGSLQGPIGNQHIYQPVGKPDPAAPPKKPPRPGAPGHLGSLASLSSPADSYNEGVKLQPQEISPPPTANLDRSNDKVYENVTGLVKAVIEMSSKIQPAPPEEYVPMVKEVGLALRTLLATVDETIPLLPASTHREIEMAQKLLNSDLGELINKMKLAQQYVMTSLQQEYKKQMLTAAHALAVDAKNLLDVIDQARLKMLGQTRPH
For assay [4], the system named is Fibrinogen (Alexa647-labelled). Kind of assay: Alexa647-fibrinogen binding to printed small molecules – biochemical, small-molecule microarray, 635/667 nm fluorescence, artefact control for SMM control-protein annotation, profiling panel (AID 1131).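 Further: z-score merges 667 nm fluorescence with per-spot signal-to-noise over triplicate slides.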 The note with it: fibrinogen-A647 binding fluorescence, higher = more signal.
Assay [5] addresses Follistatin (Homo sapiens) (UniProt P19883). Description: FST protein binding to printed compounds – biochemical, small-molecule microarray, 635/667 nm fluorescence, primary screen (AID 1132). The note with it: 635 nm fluorescence, higher = more signal.
Assay [6] deals with Fibroblast growth factor 2 (Homo sapiens) (UniProt P09038). Description: basic fibroblast growth factor binding to printed compounds – biochemical, small-molecule microarray, 635/667 nm fluorescence, primary screen (AID 1133). The note with it: FGF2, fluorescence 635/667, higher = more signal.
Fibroblast growth factor 2 (Homo sapiens), sequence (P09038 whole entry, looked up): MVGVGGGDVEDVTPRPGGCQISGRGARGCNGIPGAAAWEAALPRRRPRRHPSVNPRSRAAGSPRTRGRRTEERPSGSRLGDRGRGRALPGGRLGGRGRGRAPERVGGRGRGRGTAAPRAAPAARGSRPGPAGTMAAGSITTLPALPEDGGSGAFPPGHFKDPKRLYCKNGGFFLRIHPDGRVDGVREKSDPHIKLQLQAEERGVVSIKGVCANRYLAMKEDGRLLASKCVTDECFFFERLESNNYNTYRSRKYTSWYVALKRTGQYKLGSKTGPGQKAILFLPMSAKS
The nature of assay [7]: JC-1 mitochondrial potential readout, lung cancer cells – cell-based, A549, JC-1 fluorescence, basal, 24 h, 100 nL, profiling panel (AID 1138).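 Further: A549 lung adenocarcinoma cells under basal conditions with no added stimulus; test concentration not given here.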 The note with it: higher = more signal.
The test system of assay [8] is Lefty1. Description: Lefty1 protein binding to printed compounds – biochemical, small-molecule microarray, 635/667 nm fluorescence, primary screen (AID 1139). The following applies: fluorescence 635/667, higher = more signal.
For assay [9], the system named is wheat germ agglutinin (Triticum aestivum), Alexa647-labelled. Description: Alexa647-WGA lectin binding to printed small molecules – biochemical, small-molecule microarray, 635/667 nm fluorescence, artefact control for SMM control-protein annotation, profiling panel (AID 1140).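 Further: score merges 667 nm feature emission with signal to noise over triplicate slides.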 The note with it: WGA-A647 binding, 635 nm fluorescence, higher = more signal.
Assay [10] concerns the target Luciferin 4-monooxygenase (Photinus pyralis) (UniProt P08659). Kind of assay: inhibition of purified Photinus pyralis luciferase – biochemical, luminescence, purified enzyme, 2006 set, primary screen (AID 1141).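 Further: cell-free assay with purified firefly luciferase at 100 ng per well in PBS; test concentration not given here.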 The note with it: purified firefly luciferase, SteadyGlo luminescence, 30 min; higher = more signal, called active from +8 up or from −8 down.
In assay [11] the test system is Wnt5a (protein binding on small-molecule microarray). Kind of assay: small molecules binding Wnt5a protein – biophysical, small-molecule microarray, 635/667 nm fluorescence, primary screen (AID 1142).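 Further: fluorescence read at 667 nm with signal to noise per printed feature.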 The note with it: 635 nm fluorescence, higher = more signal.
Assay [12] can be described thus: ATP-based viability of Huh7 replicon cells – cell-based, CellTiter-Glo luminescence, basal, 48 h, cytotoxicity control for HCV replication inhibitor project, primary screen (AID 1143).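 Further: Huh7 hepatoma cells carrying a hepatitis C replication reporter with no stimulus; test concentration not given here.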 The note with it: higher = more signal, called active from +8 up or from −8 down. (In antiviral work, replicon cells carry a viral genome segment that copies itself.)
A short description of assay [13]: Pseudomonas biofilm growth suppression – PAO1 strain, BacTiter-Glo luminescence, LB-PBS, primary screen (AID 1144). The note with it: P. aeruginosa PAO1 biofilm, 12 h, higher = more signal.
The nature of assay [14]: basal CRE-LacZ reporter activity in PC12 – cell-based, unstimulated, primary screen (AID 1145). The note with it: no forskolin, luminescence, 4.5 h, higher = more signal, called active from +8 up or from −8 down.
Assay [15] is described as follows: forskolin-driven CRE-LacZ activity in PC12 – cell-based, CRE-LacZ reporter, forskolin-stimulated, primary screen (AID 1146).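 Further: PC12 cells with 6xCRE LacZ reporter stimulated by forskolin 10 µM; beta-galactosidase reporter signal reflecting CREB driven transcription.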 The note with it: luminescence, 4.5 h, higher = more signal, called active from +8 up or from −8 down.
Assay [16] concerns the target Streptavidin (Streptomyces avidinii) (UniProt P22629). Kind of assay: compounds binding control protein streptavidin – biophysical, small-molecule microarray, 635/667 nm fluorescence, artefact control for SMM compound annotation, primary screen (AID 1147).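 Further: signal reflects streptavidin binding to arrayed compounds as a control protein.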 The note with it: higher = more signal.
A short description of assay [17]: probe aInhba binding on compound microarray – biochemical, small-molecule microarray, 635/667 nm fluorescence, primary screen (AID 1148).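 Further: score merges 667nm spot fluorescence with signal-to-noise for antibody binding to printed compounds.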 The note with it: higher = more signal.
Assay [18] has as its target Torsin-1A (Homo sapiens) (UniProt O14656). Description: TOR1A wild-type binding on microarray – cell lysate, small-molecule microarray, lysate, 635/667 nm, primary screen (AID 1149). The following applies: COS7 hTOR1A-WT lysate, 635 nm fluorescence, higher = more signal.
For assay [19] the target is unchanged. Kind of assay: torsin A mutant lysate binding on microarrays – cell lysate, small-molecule microarray, COS7 lysate, 635/667 nm fluorescence, primary screen (AID 1150).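 Further: score pools 667 nm emission and signal to noise measuring lysate protein binding.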 The following applies: COS7 hTOR1A mutant lysate, 635 nm fluorescence, higher = more signal.
Assay [20] deals with Sonic hedgehog protein (Shh). Kind of assay: Sonic hedgehog microarray binding compounds – biochemical, small-molecule microarray, 635/667 nm fluorescence, primary screen (AID 1151).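 Further: Shh protein binding to compounds spotted on small-molecule microarray slides; score combines spot fluorescence intensity with signal-to-noise across triplicate slides.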 The following applies: 635 nm fluorescence, higher = more signal.

Follistatin (Homo sapiens), sequence (P19883 whole entry, looked up): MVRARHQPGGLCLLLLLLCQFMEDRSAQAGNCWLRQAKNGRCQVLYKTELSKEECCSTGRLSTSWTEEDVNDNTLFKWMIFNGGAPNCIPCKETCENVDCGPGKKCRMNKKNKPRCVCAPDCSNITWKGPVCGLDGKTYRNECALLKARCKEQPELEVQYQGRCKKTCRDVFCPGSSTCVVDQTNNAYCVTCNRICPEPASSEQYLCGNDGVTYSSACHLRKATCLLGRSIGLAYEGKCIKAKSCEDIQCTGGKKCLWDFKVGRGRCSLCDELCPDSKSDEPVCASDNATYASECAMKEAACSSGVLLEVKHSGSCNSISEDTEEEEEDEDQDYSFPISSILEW
Streptavidin (Streptomyces avidinii), sequence (P22629 whole entry, looked up): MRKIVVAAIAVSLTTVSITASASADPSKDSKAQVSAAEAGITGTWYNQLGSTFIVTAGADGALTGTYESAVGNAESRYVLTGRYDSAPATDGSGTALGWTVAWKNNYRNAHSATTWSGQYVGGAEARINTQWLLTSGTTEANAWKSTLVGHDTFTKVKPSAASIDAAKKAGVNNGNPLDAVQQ
Torsin-1A (Homo sapiens), sequence (O14656 whole entry, looked up): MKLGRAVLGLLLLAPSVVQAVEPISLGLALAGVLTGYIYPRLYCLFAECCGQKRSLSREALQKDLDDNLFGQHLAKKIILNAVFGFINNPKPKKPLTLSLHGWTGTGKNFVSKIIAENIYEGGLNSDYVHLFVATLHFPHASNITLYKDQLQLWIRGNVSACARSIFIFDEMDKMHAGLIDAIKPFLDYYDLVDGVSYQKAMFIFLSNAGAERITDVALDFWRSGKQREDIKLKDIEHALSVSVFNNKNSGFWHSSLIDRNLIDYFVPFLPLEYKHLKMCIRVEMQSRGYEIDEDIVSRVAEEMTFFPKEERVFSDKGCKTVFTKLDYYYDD
Luciferin 4-monooxygenase (Photinus pyralis), sequence (P08659 whole entry, looked up): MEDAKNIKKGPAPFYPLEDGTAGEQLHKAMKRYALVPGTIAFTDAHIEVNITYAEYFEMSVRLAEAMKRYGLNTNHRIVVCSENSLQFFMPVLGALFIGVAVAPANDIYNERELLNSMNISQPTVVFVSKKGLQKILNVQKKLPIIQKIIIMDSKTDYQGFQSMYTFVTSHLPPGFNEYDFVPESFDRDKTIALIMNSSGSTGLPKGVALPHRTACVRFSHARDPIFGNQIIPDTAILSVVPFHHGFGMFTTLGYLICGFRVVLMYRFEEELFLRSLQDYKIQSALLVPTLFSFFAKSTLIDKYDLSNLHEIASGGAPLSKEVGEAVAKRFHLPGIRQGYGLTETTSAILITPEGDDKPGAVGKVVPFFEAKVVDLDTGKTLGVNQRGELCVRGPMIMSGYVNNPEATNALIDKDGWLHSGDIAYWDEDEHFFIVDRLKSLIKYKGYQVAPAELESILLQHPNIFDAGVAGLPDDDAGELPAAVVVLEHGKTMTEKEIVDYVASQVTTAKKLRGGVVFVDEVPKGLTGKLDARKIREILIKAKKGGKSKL

`CC(C)(C)OC(=O)CC[C@@]1(C(=O)O)N=C(c2ccc(OCCCO)cc2)O[C@@H]1c1ccccc1CN=[N+]=[N-]`: the composite z-score is 2.7 in [1]; 0.807 in assay [2]; 0.399 in assay [3]; 0.85 in assay [4]; 0.367 in assay [5]; -0.279 in assay [6]. The composite z-score in [8] is -0.816; in assay [9], 0.851; in assay [11] it was 0.48; in assay [16] it was 0.725; in assay [17], 0.239; in assay [18] it was 0.0835. Further, the values for the composite z-score in assay [19] and in assay [20] were 0.104 and -1.03, respectively. Moreover, the z-score in assay [7] is 0.792; in assay [10], -2.19 (inactive); in assay [12], 0.625 (inactive); in assay [13], -0.21 (inactive); in assay [14], -0.128 (inactive); in assay [15], -0.912 (inactive).

With `CCOC(=O)C[C@H]1[C@H](OC(=O)c2ccc(-c3ccccc3)cc2)[C@@H](NC(=O)c2ccc3ccccc3c2)c2cc(OCCCO)ccc2N1C(=O)c1ccc2ccccc2n1`, the composite z-score was 0.558 in [1]; 0.921 in assay [2]; -0.152 in [3]; 0.735 in assay [4]; 0.458 in [5]; -0.141 in assay [6]. Further, the composite z-score in assay [8] turned out to be 0.367; in assay [9] it was 0.209; in assay [11] it was 0.0577; in assay [16], 1.02; in [17], 0.106; in [18], 0.138. The composite z-score in assay [19] stood at 0.527; in [20], 0.539. Moreover, the z-score in [7] was 0.329; in [10] it was -0.704 (inactive); in [12] it was 0.866 (inactive); in assay [13], -0.0546 (inactive); in [14], -0.593 (inactive); in assay [15], -0.611 (inactive).

As to `CO[C@H]1O[C@H](CO)[C@@H](OC(=O)Nc2ccccc2-c2ccccc2)[C@H](OC(=O)Nc2ccc3c(c2)OCO3)[C@@H]1OC(=O)Nc1ccc2c(c1)OCO2`, the composite z-score turned out to be 0.971 in assay [1]; 1.27 in assay [2]; 0.485 in assay [3]; 0.991 in [4]; 1.24 in [5]; 0.853 in assay [6]. For the same molecule, the composite z-score in [8] came out at 1.16; in [9], 0.412; in [11], 0.25; in assay [16] it was 0.282; in assay [17], 0.361; in assay [18], 0.388. The composite z-score in assay [19] turned out to be 1.41; in assay [20] it was 0.91. Also, the z-score in assay [7] is 1.56; in assay [10] it was -7.93 (inactive); in [12] it was -2.72 (inactive); in assay [13], 0.233 (inactive); in assay [14], 0.792 (inactive); in assay [15] it was -1.52 (inactive).

Take `COC(=O)[C@@]1(Cc2ccc(OC)cc2)[C@H]2c3cc(C(=O)N(C)C)n(Cc4ccccc4)c3C[C@H]2CN1C(=O)c1ccccc1`: the composite z-score was 3.25 in assay [1]; 1.14 in assay [2]; 0.649 in [3]; -0.228 in assay [4]; -0.0192 in assay [5]; -0.825 in assay [6]. Further, the composite z-score in [8] is -0.244; in assay [9] it was 0.578; in assay [11], -0.0424; in assay [16], 0.707; in assay [17] it was 0.0882; in assay [18] it was -0.0982. Also, the composite z-score is 0.14 in assay [19] and -1.21 in assay [20]. In addition, the z-score in assay [7] is 2.63; in assay [10], 0.84 (inactive); in assay [12], -3.07 (inactive); in [13], -0.784 (inactive); in assay [14], -0.764 (inactive); in [15], 0.592 (inactive).

`COc1ccc([Si](C)(C)[C@H]2[C@H](CC(=O)N3Cc4ccccc4C[C@H]3CO)O[C@@]3(C(=O)N(Cc4cccc(N5CCCCC5=O)c4)c4ccccc43)[C@@H]2C)cc1`: the composite z-score was 1.57 in assay [1]; 0.307 in [2]; 0.566 in assay [3]; 0.378 in assay [4]; 1.3 in assay [5]; 1.58 in [6]. Moreover, the composite z-score in assay [8] was 1.53; in assay [9], 0.292; in assay [11] it was 0.329; in [16], -0.0717; in assay [17], 0.0422; in assay [18], 0.849. Besides, the composite z-score was 0.431 in assay [19] and 2.15 in assay [20]. Moreover, the z-score was 0.925 in assay [7]; -0.0418 (inactive) in assay [10]; -3.48 (inactive) in assay [12]; -0.185 (inactive) in [13]; 2.21 (inactive) in [14]; 0.114 (inactive) in assay [15].
